High-throughput results as filed in PubChem.
RECQ1 helicase – qHTS Assay for Inhibitors of RecQ-Like Dna Helicase 1 (RECQ1); ATP-dependent DNA helicase Q1 (Homo sapiens), P46063; RECQ1 DNA unwinding, red fluorescence kinetic read; Potency, µM (highest dose often 57.3 µM), actives largely listed as inhibitors; 240,000 compounds, 0.54% hits; further: nearly all actives have a fitted effect of over 30% in size
Target sequence (P46063 whole entry, looked up): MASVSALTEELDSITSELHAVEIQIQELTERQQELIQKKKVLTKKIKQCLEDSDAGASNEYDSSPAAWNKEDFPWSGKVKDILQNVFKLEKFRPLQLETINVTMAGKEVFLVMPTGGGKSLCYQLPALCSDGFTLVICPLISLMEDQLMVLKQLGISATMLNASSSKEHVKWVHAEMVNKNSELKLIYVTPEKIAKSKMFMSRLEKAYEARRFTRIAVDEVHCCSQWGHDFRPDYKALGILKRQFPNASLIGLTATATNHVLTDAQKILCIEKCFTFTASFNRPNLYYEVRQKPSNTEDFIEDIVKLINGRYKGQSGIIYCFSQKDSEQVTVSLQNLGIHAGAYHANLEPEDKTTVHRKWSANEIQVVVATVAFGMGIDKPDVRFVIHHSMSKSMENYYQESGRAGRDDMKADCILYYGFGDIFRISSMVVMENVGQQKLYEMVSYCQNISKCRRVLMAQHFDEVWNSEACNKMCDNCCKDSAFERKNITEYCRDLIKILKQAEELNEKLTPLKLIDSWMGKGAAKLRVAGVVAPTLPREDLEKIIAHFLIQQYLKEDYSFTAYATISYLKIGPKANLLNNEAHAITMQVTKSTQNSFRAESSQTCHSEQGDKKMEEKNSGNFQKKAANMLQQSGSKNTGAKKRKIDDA
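RECQ1T1 50 nM; forked duplex (20 bp + 30-nt ss tails) 200 nM, ATP 2 mM final; pH 8.0, 2 mM MgCl2, 2.5 ug/ml poly(dI-dC); 15 min compound preincubation; discontinuous kinetic read over 2 h at RT.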
TDP1 block – qHTS Assay for Inhibitors of Tyrosyl-DNA Phosphodiesterase (TDP1). Potency, µM (highest dose often 130 µM), most hits filed as inhibitors. AID 485290, 2010. recombinant TDP1, AlphaScreen DNA substrate cleavage. 350,000 compounds, 0.28% hits. Tyrosyl-DNA phosphodiesterase 1 (Homo sapiens), Q9NUW8; further: nearly all actives have a fitted effect of over 40% in size
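Recombinant human Tdp1 (E. coli-expressed, 1 nM final) preincubated with compounds 15 min at room temperature, then 5'-biotin/3'-phosphotyrosine-FITC DNA substrate (15 nM final) added for 5 min. AlphaScreen beads (10 ug/ml final) added 10 min; cleavage lowers signal.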
BLM helicase inh – qHTS Assay for Inhibitors of Bloom's syndrome helicase (BLM) | AID 2528, 2010 | recombinant BLM DNA unwinding, fluorescence dequenching | RecQ-like DNA helicase BLM (Homo sapiens), P54132 | Potency, µM (titrated, usually from 56.1 µM), usual class: inhibitors | 350,000 compounds, 0.2% hits; further: nearly all actives have a fitted effect of over 35% in size
APE1 inh-1 – qHTS Assay for Inhibitors of the Human Apurinic/apyrimidinic Endonuclease 1 (APE1) | AID 2517, 2012 | recombinant APE1, TAMRA/BHQ-2 abasic DNA cleavage fluorescence | DNA repair nuclease/redox regulator APEX1 (Homo sapiens), P27695 | 350,000 compounds, 0.35% hits | Potency, µM (highest dose often 65.8 µM), most hits filed as inhibitors; further: nearly all actives have a fitted effect of over 55% in size
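Endonuclease cleavage of a quenched abasic-site DNA duplex (50 nM) by APE1 (0.75 nM) was tracked by TAMRA dequenching. Compounds were preincubated with enzyme 15 min at room temperature; data normalized to buffer-only and DMSO wells plus NSC13755 control.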
KDM4E inh – qHTS Assay for Inhibitors of Human Jumonji Domain Containing 2E (JMJD2E). Potency, µM (doses to about 57.1 µM), usual class: inhibitors. JMJD2E catalytic domain, FDH-coupled NADH fluorescence (FDH is formaldehyde dehydrogenase). AID 2147, 2009. 230,000 compounds, 1.6% hits; active means well fitted inhibition curve with a large enough effect, not every such curve was filed as active; inconclusive means small, poorly fitted or top-dose-only effect, or another doubt; inactive means no such curve, though single readings can be large or run the other way; further: nearly all actives have a fitted effect of over 50% in size
GCN5L2 inh – qHTS Assay for Inhibitors of GCN5L2; 390,000 compounds, 0.21% hits; GCN5L2 HAT assay, ThioGlo1 CoA-SH fluorescence; Potency, µM (highest dose often 58.9 µM), hits mostly inhibitors; Histone acetyltransferase KAT2A (Homo sapiens), Q92830
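GCN5L2 (20nM final) in 50mM HEPES, 0.1mM EDTA pH 7.5, 0.01% Tween-20 was preincubated 15 min at room temperature with compound, then given ThioGlo1 (50uM), H3(1-25) peptide (75uM) and acetyl-CoA (70uM); CoA-thiol fluorescence (Ex340/Em540) was read at 0 and 20 min.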
APE1 dye cs – Counterscreen for APE1 Inhibitors: Fluorescent Dye Displacement Assay. shares compounds with APE1 inh-1. Potency, µM (series often up to 28.5 µM), actives largely listed as inhibitors. DNA fluorescent dye displacement counterscreen, fluorescence. AID 2564, 2010. 480 compounds, 7% hits;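 further: loss of thiazole orange fluorescence as the dye is displaced from duplex DNA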
EndoIV counter – Counterscreen for APE1 Inhibitors: qHTS Assay for Inhibitors of Endonuclease IV. shares compounds with APE1 inh-1. E. coli Endo IV, fluorogenic AP-site DNA cleavage. Potency, µM (series often up to 27.1 µM), hits mostly inhibitors. 560 compounds, 4% hits. AID 2565, 2010
APE1 inh-2 – Confirmation qHTS Assay for Inhibitors of the Human Apurinic/apyrimidinic Endonuclease 1 (APE1); shares compounds with APE1 inh-1; purified APE1, fluorogenic abasic-site DNA cleavage; 750 compounds, 44% hits; AID 2572, 2010; Potency, µM (series often up to 57.1 µM), actives largely listed as inhibitors; further: nearly all actives have a fitted effect of over 30% in size
APE1 FP – qHTS FP-Based Assay for Inhibitors of the Human Apurinic/apyrimidinic Endonuclease 1 (APE1) | shares compounds with APE1 inh-1 | Potency, µM (series often up to 28.5 µM), usual class: inhibitors | 480 compounds, 7% hits | APE1 binding to TAMRA-labelled double-stranded DNA, fluorescence polarization displacement
Of the large screens only hits and unclear results are named; the others gave an inactive call (follow-up assays come after a bar, where shown); ! = not confirmed by another sample. Many of the other results were omitted from the sample, so hits are more common in it than they were. Unless noted, the call rests on the fitted dose curve; in most records, active means well fitted curve in the direction sought with a large enough effect; inconclusive means small, poorly fitted or top-dose-only effect, or another doubt; inactive means no such curve, though single readings can be large; an effect the other way counts as inactive or inconclusive.

COc1cc(-c2ccc(N=Nc3ccc4c(S(=O)(=O)O)cc(S(=O)(=O)O)c(N)c4c3O)c(OC)c2)ccc1N=Nc1ccc2c(S(=O)(=O)O)cc(S(=O)(=O)O)c(N)c2c1O	RECQ1 helicase 4.47µM, TDP1 block inconclusive, BLM helicase inh inconclusive, APE1 inh-1 1.41µM, KDM4E inh 3.55µM, GCN5L2 inh 3.98µM | EndoIV counter 6.31µM! | APE1 inh-2 1µM
COc1cc(CC2COC(c3ccc(O)c(OC)c3)C2COC(C)=O)ccc1O (stereo unspecified)	RECQ1 helicase 25.1µM, BLM helicase inh 25.1µM, APE1 inh-1 3.98µM (no result: TDP1 block) | APE1 dye cs inactive | EndoIV counter inactive | APE1 inh-2 10µM | APE1 FP inactive
N#Cc1nc(Nc2cc(Cl)cc(Cl)c2)nc(NC2CCCC2)n1	none (no result: RECQ1 helicase, BLM helicase inh, APE1 inh-1, KDM4E inh, GCN5L2 inh)
CCCN1CNc2c(c(=O)[nH]c(=S)n2CCc2c(Cl)cccc2Cl)C1	none (no result: RECQ1 helicase, BLM helicase inh, APE1 inh-1, KDM4E inh, GCN5L2 inh)
CC(C)(O)CCCC(C)(O)c1ccc(C(=O)O)cc1O (stereo unspecified)	APE1 inh-1 inconclusive (no result: TDP1 block) | APE1 dye cs inactive | EndoIV counter inactive | APE1 inh-2 11.2µM | APE1 FP inactive
COc1ccnc(Oc2ccccc2)c1C(N)=O	none (no result: TDP1 block) | APE1 dye cs inactive | EndoIV counter inactive | APE1 inh-2 inactive | APE1 FP inconclusive
C[C@@H]1CC[C@@H]2C(=O)N3[C@@H](CC[C@@H](C)[C@@H]3c3ccc(-c4ccco4)cc3)C(=O)N2[C@H]1c1ccc(-c2ccco2)cc1	RECQ1 helicase inconclusive, TDP1 block inconclusive (no result: KDM4E inh, GCN5L2 inh)
Cc1ccccc1N=C1NC(=O)/C(=C/c2cccn2-c2cccc(C(=O)O)c2)S1	TDP1 block inconclusive, APE1 inh-1 17.8µM | APE1 dye cs inactive | EndoIV counter inactive | APE1 inh-2 11.2µM | APE1 FP inconclusive
O=C1c2ccccc2NC(c2ccc(-c3ccc(-c4ccccc4)cc3)o2)N1O (stereo unspecified)	none (no result: RECQ1 helicase, TDP1 block, BLM helicase inh, KDM4E inh, GCN5L2 inh)
N#C/C(=C\c1cc(O)c(O)c(O)c1)C(N)=O	BLM helicase inh inconclusive, APE1 inh-1 3.55µM, KDM4E inh 1µM (no result: TDP1 block) | APE1 dye cs inactive | EndoIV counter inactive | APE1 inh-2 inconclusive | APE1 FP inactive
CC(C)(C)n1ncc2c(=O)n(Cc3c(Cl)ccc(Cl)c3Cl)cnc21	none (no result: RECQ1 helicase, TDP1 block, BLM helicase inh, KDM4E inh, GCN5L2 inh)
O=C(NC1CC1)C1=C[C@H](c2c[nH]c3ccccc23)C[C@H](OCCCCO)O1	KDM4E inh inconclusive
Nc1ccc(C(=O)O)cc1S(=O)(=O)O	none
Cc1cc2nc(-c3ccc(SCc4ccc(C(=O)O)cc4)nc3)[nH]c2cc1C	TDP1 block 22.4µM, BLM helicase inh inconclusive, KDM4E inh inconclusive, GCN5L2 inh inconclusive | APE1 inh-2 39.8µM
Cc1ccc(S(=O)(=O)N2CCN(c3nc(-c4ncccn4)nc4ccccc34)CC2)cc1	none (no result: RECQ1 helicase, BLM helicase inh, APE1 inh-1, KDM4E inh, GCN5L2 inh)
